Screening results: PubChem, several laboratories
AI-2 QS mod – modulators of Vibrio harveyi AI-2 quorum sensing system | 0.4% of 300,000 active | Vibrio harveyi JMH597 AI-2 luminescence/OD600 ratio, 9 h; active compounds read low; strain lacks LuxN and CqsS sensors; 0 = neutral-control median | activity change, % at 7.5 µM; in the data active = activity change below about -75%, passing the limit was not always enough; inconclusive = no clear call, values can overlap the other calls;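 also: luminescence divided by OD600 gain over 9 h not by final OD600 alone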
ALR inh – inhibitors of human sulfhydryl oxidase ALR; P55789; purified ALR, DTT oxidation, H2O2 HRP-luminol luminescence; AID 485317; 3.8% of 290,000 active; inhibition, % (no concentration beside the values);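 active = mean replicate inhibition above about 79%, with every replicate also reaching it, limit read from the data; inconclusive = only one of the two criteria met; inactive = mean below limit and not every replicate reaching it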
CHT block – human CHT choline transport inhibition; Q9GZV3; CHT-expressing cells, membrane potential dye, choline response; active compounds read low; B-score at 10 µM; 0.86% of 310,000 active; AID 488975;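 active = B-score over 3 SD under the library average, and starting fluorescence ratio not unusually high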;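 also: choline stimulus applied at its EC90 after an EC20 pre-addition; B-score computed on integrated fluorescence ratio after choline addition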
Target sequence (Q9GZV3 whole entry, looked up): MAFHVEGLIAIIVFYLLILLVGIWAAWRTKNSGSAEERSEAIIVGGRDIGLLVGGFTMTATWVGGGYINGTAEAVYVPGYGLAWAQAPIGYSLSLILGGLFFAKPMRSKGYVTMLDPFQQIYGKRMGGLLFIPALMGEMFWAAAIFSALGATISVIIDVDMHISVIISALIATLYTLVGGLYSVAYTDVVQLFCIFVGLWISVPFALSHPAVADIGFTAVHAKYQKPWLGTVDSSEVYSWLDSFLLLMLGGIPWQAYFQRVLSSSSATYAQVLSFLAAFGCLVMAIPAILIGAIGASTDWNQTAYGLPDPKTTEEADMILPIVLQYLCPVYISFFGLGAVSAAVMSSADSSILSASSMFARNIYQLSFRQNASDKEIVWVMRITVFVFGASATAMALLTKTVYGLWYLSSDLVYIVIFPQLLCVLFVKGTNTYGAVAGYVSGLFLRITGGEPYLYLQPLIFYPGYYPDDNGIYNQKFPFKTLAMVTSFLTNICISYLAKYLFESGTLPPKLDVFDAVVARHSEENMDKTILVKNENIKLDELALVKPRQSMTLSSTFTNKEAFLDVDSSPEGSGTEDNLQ
CHT PAM – allosterically activates the human high affinity choline transporter; Q9GZV3; CHT-expressing cells, membrane potential dye, choline EC20; active compounds read high; LV-AA mutant CHT in HEK293 cells; B-score at 10 µM; 0.49% of 310,000 active; AID 488977;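 active = initial fluorescence not abnormally high and integrated response B-score, plate-corrected, over 3 SD above library mean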
PREPL inh – inhibitors of human prolyl oligopeptidase-like enzyme PREPL. recombinant PREPL, fluorescence polarization activity-based probe. AID 2751. inhibition, % at 5.96 µM. Q4J6C6. 0.68% of 320,000 active; in the data active = inhibition above about 43%
Large screens that a line does not name were inactive. Sampled rows, rich in hits. Any-hit rate of the full collection: about 5%.

CN1CCN(C(=O)CCc2nnc3ccc(N4CCC5(CC4)OCCO5)nn23)CC1	none
CC(C)(C)N(NC(=O)Nc1ccc(Cl)cc1)C(=O)c1ccccc1	none
O=C(CCSc1ccccc1)Nc1nnc(-c2cccs2)o1	none
Cc1ccc(O)c(-c2cc3ccccc3[nH]2)c1	ALR inh 98.6
Cc1ccc(SCc2c(C#N)c3ccccc3n2C)cc1	ALR inh 99
CS(=O)(=O)N1CCCC(C(=O)Nc2ccc(F)c(F)c2)C1 (stereo not given)	none (no result: AI-2 QS mod, CHT block, CHT PAM)
CCCCC(=O)NC(=S)Nc1cc(C(=O)O)ccc1OC	none
Cc1c(CCC(=O)O)c(=O)oc2cc3occ(-c4ccc(F)cc4)c3cc12	ALR inh 97
Cc1ccc(/C=c2\sc3nc(-c4cccnc4)nn3c2=O)cc1	ALR inh 91
COc1ccc(-c2c3c(=O)n(C)c(=O)n(C)c3cn2-c2ccc(O)cc2)cc1	ALR inh 89
O=C(NC1CC2CCC(C1)N2Cc1nnnn1Cc1ccco1)NC12CC3CC(CC(C3)C1)C2 (stereo not given)	ALR inh 80
COc1ccc(-c2ccc(OC)cc2)cc1	none
COc1cccc(/C=N/NC(=O)CNC(=O)c2ccc3c(c2)OCCO3)c1O	ALR inh 94
CCN(CC)c1ccc(NC(=O)c2ccco2)c(C)c1	ALR inh 99
COc1ccc(Cl)cc1NC(=O)CSC1=NN2CCCC(=O)N=C2S1	none (no result: ALR inh)
O=c1[nH]c(=O)c2nnc(N/N=C\c3ccc(O)cc3)nc2[nH]1	ALR inh 99
COc1cc(/C=N/NC(=O)C(C)n2nnc3ccccc32)ccc1O (stereo not given)	ALR inh 97
CC(=O)c1ccc(NC(=S)NNC(=O)NC2CCCCC2)cc1	ALR inh 94.4
COc1ccc(N(C(=O)c2ccco2)C(C(=O)NC2CCCC2)c2ccc(OC)c(OC)c2)cc1 (stereo not given)	none (no result: ALR inh)
Cc1cccc(OCC(=O)Nc2cc(NC(=O)COc3cccc(C)c3C)cc(C(=O)O)c2)c1C	ALR inh 80
Cc1ccc(CCNC(=O)C2CCCN(c3ncnc4c3nc3n4CCCCC3)C2)cc1 (stereo not given)	none
O=C(Cc1ccccc1F)Nc1ccc(S(=O)(=O)Nc2ncccn2)cc1	AI-2 QS mod -76
O=C(NCc1cccnc1)c1ccc([N+](=O)[O-])o1	AI-2 QS mod -109
CCCCCCCCn1c2c(c(=N)c3ccccc31)CCC2	none (no result: ALR inh, CHT block, CHT PAM, PREPL inh)
COc1ccc(N2CCN(C(=O)CN(C3CCCCC3)S(C)(=O)=O)CC2)cc1	none
CCN(CCCNC(=O)c1c(C)cc(=O)oc1C)c1ccccc1	ALR inh 98.9 (no result: AI-2 QS mod)
CN(C)c1ccc(C2N3CC4(C)CN2CC(C)(C3)C4O)cc1 (stereo not given)	ALR inh 99.0
CCN(c1ccc(NC(=O)c2cccc(S(=O)(=O)N3CCN(C)CC3)c2)cc1)C(C)C	ALR inh 99
COc1ccc(C2SCC(=O)N2Cc2ccccc2)cc1 (stereo not given)	ALR inh 81
Cc1cc(Cl)ccc1OC(C)C(=O)NCCCCc1ccccc1 (stereo not given)	none
O=C(CCS(=O)(=O)c1cc(Br)cc2c1N(C(=O)C1CC1)CC2)N1CCN(c2ccccn2)CC1	none (no result: ALR inh)
COC(=O)c1ccccc1NC(=S)NC(=O)c1ccc2c(c1)OCO2	ALR inh 98.1 (no result: PREPL inh)
Cc1cccc(-c2nnc(SCC#N)n2-c2ccccc2)c1	none (no result: ALR inh)
CNC(=S)N(CCc1c(C)[nH]c2ccc(Cl)cc12)Cc1cccnc1	ALR inh 97
CCOC(=O)C1CCN(C(=S)Nc2ccccc2)CC1	none
Nc1[nH]c(N=NC(=O)c2ccc(F)cc2)c2ccccc12	ALR inh 99
N#C/C(=C\c1ccc([N+](=O)[O-])cc1)C(=O)Nc1ccccc1O	ALR inh 86
CCN(CC)CCCNc1nc(SC)nc2sc3c(c12)CCN(C)C3	CHT PAM 7.1
O=C(CC1C[C@H](C(=O)N2CCOCC2)[C@@]2(CCC3CCCC3)c3[nH]c4ccccc4c3CCN2C1=O)NCc1ccco1 (stereo not given in full)	none (no result: AI-2 QS mod, CHT block, CHT PAM)
CC(C)Cc1nc2oc3c(NCC(C)O)ncnc3c2c2c1CCCC2 (stereo not given)	CHT block -7.6
COc1ccc(-c2cn(Cc3ccc(C(N)=O)cc3)c(-c3ccncc3)n2)cc1	ALR inh 98 (no result: AI-2 QS mod)
Cc1[nH]c2ccccc2c1Cc1n[nH]c(=S)o1	ALR inh 96
Cc1[nH]c2ccccc2c1CCNC(=O)CCC(=O)c1ccccc1	ALR inh 95
COc1ccc(N2CCN(C(c3cccs3)C(C)NC(=O)C(=O)N3CCOCC3)CC2)cc1 (stereo not given)	ALR inh inconclusive
COCCn1c(SCC(=O)Nc2cccc(F)c2)nc2c([nH]c3ccccc32)c1=O	none
O=C(O)C1CCN(S(=O)(=O)c2cccc3nonc23)CC1	none
CCCN(CCC)c1ccc(CC(=O)NC(C)Cc2ccccc2)cc1 (stereo not given)	ALR inh 97.9
COc1ccc(NC(=S)NNc2ccc(S(=O)(=O)Nc3ccccc3C(=O)O)cc2[N+](=O)[O-])cc1	ALR inh 99
CCOC(=O)C1=C(CS(=O)(=O)c2ccc(F)c(C)c2)NC(=O)NC1c1ccc(O)c(O)c1 (stereo not given)	ALR inh 98
c1ccc(N2CCN(c3ccccc3)C2c2ccncc2)cc1	ALR inh 86
CCOc1ccc(C(=O)NCC(=O)Nc2ncccc2C)cc1OCC	none
C=CCN1C(=O)C(CC(=O)O)S/C1=N/N=C/c1ccc(N(CC)CC)cc1 (stereo not given)	ALR inh 99 (no result: AI-2 QS mod, CHT block, CHT PAM)
Cc1cc(C)c2nc(N3C(=O)C(O)=C(C(=O)c4ccco4)C3c3cccc(O)c3)sc2c1 (stereo not given)	ALR inh 99 (no result: AI-2 QS mod, CHT block, CHT PAM)
COc1ccc(C(=O)Nc2ccc3c(c2)nc2n3CCSC2)cc1	ALR inh 99
NNC(=O)c1sc(-c2ccc(Cl)cc2)cc1N	ALR inh 98
Cc1nnc(SCc2ccccc2)[nH]c1=O	none
CN(C)S(=O)(=O)c1ccc(Cl)c(-c2nnc3n2CCCCC3)c1	none
COc1ccc(-c2nc(CS(=O)CC(=O)NCCN3CCCCCC3)c(C)o2)cc1OC (stereo not given)	ALR inh 100 (no result: AI-2 QS mod)
CCC(C)NC(=O)CCSc1ccc(C)cc1 (stereo not given)	none (no result: ALR inh)
CC1CN(S(=O)(=O)c2cccc(-c3cn4ccccc4n3)c2)CC(C)O1 (stereo not given)	none
